Article PMC7819943, “Rice protein-binding microarrays: a tool to detect cis-acting elements near promoter regions in rice”
Over roughly 39,000 sequences, “fluorescence intensity (a.u.)” has its median near 4,300; the highest 2% begin near 39,000. Many of the other results were omitted from the sample, so the highest values are more common in it than they were.

Molecular target: T1, OsSMF1 (Oryza sativa, UniProt Q6ZLB0 1-436)
T1 sequence: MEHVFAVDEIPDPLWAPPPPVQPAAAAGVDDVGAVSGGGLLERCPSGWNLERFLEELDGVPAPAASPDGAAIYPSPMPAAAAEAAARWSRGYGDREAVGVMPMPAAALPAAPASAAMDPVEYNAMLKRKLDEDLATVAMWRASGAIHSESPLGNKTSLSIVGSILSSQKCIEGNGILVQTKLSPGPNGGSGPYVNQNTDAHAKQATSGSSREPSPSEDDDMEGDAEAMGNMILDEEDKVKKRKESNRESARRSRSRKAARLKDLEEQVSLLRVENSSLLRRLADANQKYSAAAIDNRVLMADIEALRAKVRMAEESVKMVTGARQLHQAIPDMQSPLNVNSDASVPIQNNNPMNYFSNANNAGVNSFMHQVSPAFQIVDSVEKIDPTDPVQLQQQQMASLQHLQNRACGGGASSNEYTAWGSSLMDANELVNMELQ
Assay: protein-binding microarray (RPBM); PBS, 2% BSA, 51.3 ng/ul salmon testes DNA, 50 uM zinc acetate, 200 nM TF, 25 C, 1 h; high values mean tight binding
Details: protein: recombinant; tags: N-terminal polyhistidine and DsRed monomer fusion (pET32a); chain copies: 2; label: CyDye5-dUTP incorporated in the synthesized complementary strand; 3' TTTTT single-stranded linker to array surface; dsDNA, one strand shown
How it was run: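 Transcription factors were made in E. coli BL21-CodonPlus as N-terminal fusions to a polyhistidine tag and DsRed, then purified on Ni–NTA. After primer extension with Cy5-dUTP and blocking with 2% BSA, a custom Agilent array was exposed for 1 h at 25 °C to 200 nM protein in PBS, 2% BSA, salmon testes DNA and 50 µM zinc acetate. Washed arrays were scanned on an Axon 4000B, and the binding signal is per-feature fluorescence intensity in arbitrary units.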

Sequence	binding signal
TTTCAATTATTTAGGTATTAACATTAACTACTTTACTAACCGGAGTCACCTAGTGCAG	14800 fluorescence intensity (a.u.)
GGAACTTCTGTTTAGGCATTTGCACCTGAAATATGATCTGCGGAGTCACCTAGTGCAG	3190 fluorescence intensity (a.u.)
AAAATAATTAAAATAGTACGAGTAGATTCACACAAGATCTCGGAGTCACCTAGTGCAG	39900 fluorescence intensity (a.u.)
GGCAATCATCTTGAAGCATATCAACCCAACCTGATGTTGTCGGAGTCACCTAGTGCAG	28100 fluorescence intensity (a.u.)
CGATCGATCGATTGTGAGCACCGAACTCCCTTAATTAGGACGGAGTCACCTAGTGCAG	3390 fluorescence intensity (a.u.)
CTGCACCTGCTTGATCTCTTCTATGTCACTGTTCCTCTGACGGAGTCACCTAGTGCAG	3220 fluorescence intensity (a.u.)
ATTCCTATCATTGGAGTATGTGTGCACGTCATTAGTGCCACGGAGTCACCTAGTGCAG	6500 fluorescence intensity (a.u.)
TGTGATTGTATTGGTTACTAGAGTAGTATTTAGTAGAGATCGGAGTCACCTAGTGCAG	42200 fluorescence intensity (a.u.)
TCAAATTGAAAGTTTCCAAAATTTTCAAATCTGGACTTGACGGAGTCACCTAGTGCAG	43500 fluorescence intensity (a.u.)
TCCTCCTCGTCGTCATCTCCAACTCCCTCCCGCTCCCTTCCGGAGTCACCTAGTGCAG	5660 fluorescence intensity (a.u.)
CATTTGTTTTATTTTAGCATTTGTCACTTACATGTGGGACCGGAGTCACCTAGTGCAG	3180 fluorescence intensity (a.u.)
ACCATATGACTTATATATCTGTCGTCAGCTCATTTCTATGCGGAGTCACCTAGTGCAG	7290 fluorescence intensity (a.u.)
CACGCCAACTAGGATGGATAGATGGGCCACATGTATTCCACGGAGTCACCTAGTGCAG	3530 fluorescence intensity (a.u.)
CCAACCATGCTTCGCAGTTGTCACAGAACGTCAACAGTGCCGGAGTCACCTAGTGCAG	3460 fluorescence intensity (a.u.)
AAGTAAATGTAGATAAGGCCGTGTAATAAAGGTTGCTAGTCGGAGTCACCTAGTGCAG	56800 fluorescence intensity (a.u.)
GTCTGGCTGCTGATGGTGATGATGCTGACTTGTGACGAGTCGGAGTCACCTAGTGCAG	3620 fluorescence intensity (a.u.)
CGTCCGCAGCACGCCACGGTAGCGCGACACCCGGCCTTCCCGGAGTCACCTAGTGCAG	4600 fluorescence intensity (a.u.)
TGGACCTGAACCGAACCACTAAGTAGTAGTACGTGTGAGGCGGAGTCACCTAGTGCAG	41100 fluorescence intensity (a.u.)
TGACAGCCACAAGTATGATGTGATAAAGTGTGGCTATAAACGGAGTCACCTAGTGCAG	65500 fluorescence intensity (a.u.)
GTGTAGTTACCTTCTCGTAGGTGTCATCGAGGATGATGGCCGGAGTCACCTAGTGCAG	3910 fluorescence intensity (a.u.)
TTGAAACGTAACACTTGATATATGTATACATTATCCAACCCGGAGTCACCTAGTGCAG	3150 fluorescence intensity (a.u.)

Sequence	binding signal
GTGTAGTTGGAGCGCGCGGTGGAAGATGAACAAGCTCAGCCGGAGTCACCTAGTGCAG	41200 fluorescence intensity (a.u.)
CACACAGCCGCCCTTGCCGACCGCCACCGCCGCAACCGCACGGAGTCACCTAGTGCAG	3300 fluorescence intensity (a.u.)
TTTTATGTATGTATTCAAATATTTCGATGTGACGGAATTTCGGAGTCACCTAGTGCAG	4210 fluorescence intensity (a.u.)
GCAAACAAAATATACCTGCCAAGTCAACTTCACGGCCGGACGGAGTCACCTAGTGCAG	4280 fluorescence intensity (a.u.)
TCTGACGGGCGATGACGACGACGACGGTGCAAAAGCCTGACGGAGTCACCTAGTGCAG	3310 fluorescence intensity (a.u.)
CAGACAGACACAGAGAGATCGATATCAACATGCTTTAGTCCGGAGTCACCTAGTGCAG	3710 fluorescence intensity (a.u.)
CGCGGATCGGCCGCGAGGCGCACGTGGACATCACCACCAACGGAGTCACCTAGTGCAG	4220 fluorescence intensity (a.u.)
TATATACTCTCTTCGTTTCAAAATGTTTGACGCCGTTAACCGGAGTCACCTAGTGCAG	3670 fluorescence intensity (a.u.)
ACCGCCGGTCCACTCACCCCTAACCCTAGCCGCTGCCGCCCGGAGTCACCTAGTGCAG	4020 fluorescence intensity (a.u.)
CACCTATCCATCCATCCATGTGTGGTGTCGTGTCAGCGTTCGGAGTCACCTAGTGCAG	6950 fluorescence intensity (a.u.)
GTCATGGATCAAATCATCATGTATATCATCCGTCGTCGTGCGGAGTCACCTAGTGCAG	3180 fluorescence intensity (a.u.)
AAATTGCCACGTAAGTGCCATGTCATATGAAGACCGAGTCCGGAGTCACCTAGTGCAG	17800 fluorescence intensity (a.u.)
AGTTTCCGAGAGCGAGCGAGAGAGAGAGAGAGAGAGAGAGCGGAGTCACCTAGTGCAG	3220 fluorescence intensity (a.u.)
GCTCATAGAGCTACACACTGATGACAAGACATAAGGGAAGCGGAGTCACCTAGTGCAG	4350 fluorescence intensity (a.u.)
CAAAAGGGAATGCTTTAGGCAGATCATGGAGATAAAGACTCGGAGTCACCTAGTGCAG	39000 fluorescence intensity (a.u.)
TATGTGGACCATAGTGGCCTTCGGCAATATGGATTAGTAGCGGAGTCACCTAGTGCAG	47700 fluorescence intensity (a.u.)
GCGCGCGCGTTCTCTAATCGAAGTCGATAGGATAGGAGGACGGAGTCACCTAGTGCAG	36900 fluorescence intensity (a.u.)
ACATGCAAAGATGCCACATCATCATCCACTATCACTAATTCGGAGTCACCTAGTGCAG	17600 fluorescence intensity (a.u.)
AAATTATGTCATTTTGATCAACAGTTGGTACAGTAGTACACGGAGTCACCTAGTGCAG	48000 fluorescence intensity (a.u.)
CACCTCCCCTTCCCATCCCAACCGGCCAACCCTCCCCACCCGGAGTCACCTAGTGCAG	13900 fluorescence intensity (a.u.)
GACGACCTTGGCACCCAGCTTCCGTCACTCGCTCGCCGCGCGGAGTCACCTAGTGCAG	3220 fluorescence intensity (a.u.)
